Activity calls are given as the source filed them. Calls follow the shape of the dose curve; as a rule, active = well fitted curve in the direction sought with a large enough effect in the repeat runs; inconclusive = weak or mixed curves; inactive = flat fitted curve, though single readings scatter.
experiment: qHTS assay to test for compound auto fluorescence at 460 nm (blue) in HepG2 cells (AID 720687); conditions: autofluorescence 405/460 nm, 1 h; series mostly up to 91.3 µM
Text: U.S. Tox21 Program National Center for Advancing Translational Sciences [NCATS] NIH Chemical Genomics Center [NCGC] U.S. Environmental Protection Agency [EPA] National Institutes of Environmental Health Sciences [NIEHS] National Toxicology Program [NTP] U.S. Food and Drug Administration [FDA] Tox21 Assay Overview: Compound auto fluorescence often interferes with screening of the compound library against various biological targets and signaling pathways. Some of these compounds may have fluorophoric properties. Such properties may interfere with the assay outputs resulting in false positives and/or negatives. To decrease such complications and ensure the compound activities are relevant in terms of biological response, the Tox21 10K compound library was screened for auto fluorescence. From the fluorophores used as reporter signals in our screening assays, the auto fluorescence equivalencies of compounds against three fluorophores have been evaluated: Triamterene, Fluorescein and Rose Bengal sodium for blue, green and red fluorescence, respectively. The fluorescence intensities were measured using Excitation/Emission wavelengths at 405/460nm, 485/535nm and 540/590nm for blue, green and red labels, respectively. This assay includes the blue fluorescence data.
Tox21 Assay Protocol Summary: 2,000 HepG2 cells in 5 uL of culture medium (MEM containing 10% FBS) per well were dispensed into black wall/clear bottom 1536-well plates using a Multidrop Combi Dispenser (ThermoFisher Scientific, Waltham, MA). The assay plates were incubated overnight at 37 C to allow cell attachment to the well bottom, followed by the transfer of 23 nL compound or DMSO vehicle by a pintool work station (Kalypsys , San Diego, CA). After the assay plates were incubated for 1 hr at 37 C and 5% CO2, fluorescence intensities in the assay plates were measured by an Envision (PerkinElmer, Shelton, CT) plate reader using three labels for measuring blue, green and red fluorescence at […] 460, 535 and 590 nm respectively.

SMILES	outcome
CCSC(=O)N1CCCCCC1	inactive
O=C(O)CCCc1ccc(N(CCCl)CCCl)cc1	inactive
CC(C)c1cccc(C(C)C)c1O	inactive
Oc1ccc(Cl)cc1	inactive
Nc1cccc(Cl)c1	inactive
CN(C)C(=O)C(c1ccccc1)c1ccccc1	inactive
C[C@]12CC[C@H](O)CC1=CC[C@@H]1[C@@H]2CC[C@]2(C)C(=O)CC[C@@H]12	inactive
CNc1cnn(-c2cccc(C(F)(F)F)c2)c(=O)c1Cl	inactive
CN(C)C(=O)Cl	inactive
COS(=O)(=O)OC	inactive
Nc1nc(N)nc(NC2CC2)n1	inactive
CC12CC1(C)C(=O)N(c1cc(Cl)cc(Cl)c1)C2=O (stereo not given)	inactive
Nc1ncc([N+](=O)[O-])s1	inactive
C=CC(=O)OCCCCCC(C)C	inactive
COc1cc(-c2ccc(N)c(OC)c2)ccc1N	inactive
CSc1nnc(C(C)(C)C)c(=O)n1N	inactive
O=[N+]([O-])c1ccc(Cl)c(Cl)c1	inactive
CCOc1ccc(N)cc1	inactive
COP(=S)(OC)SCN1C(=O)c2ccccc2C1=O	inactive
CCOC(=O)CC(SP(=O)(OC)OC)C(=O)OCC (stereo not given)	inactive

SMILES	outcome
CN(C)C(=O)Nc1cccc(C(F)(F)F)c1	inactive
C=CCN=C=S	inactive
COP(=S)(OC)Oc1ccc(SC)c(C)c1	inactive
C/C=C/c1ccc2c(c1)OCO2	inactive
Nc1ccc(N)cc1	inactive
COC(C)(C)CCCC(C)C/C=C/C(C)=C/C(=O)OC(C)C (stereo not given)	inactive
CCOP(=S)(OCC)Oc1cc(C)nc(C(C)C)n1	inactive
Cc1ccc(N=C=O)cc1N=C=O	inactive
Cc1cccc(C)c1NC(=O)CN1CCCC1=O	inactive
OCC(O)CCl (stereo not given)	inactive
CN1C(=O)CCS(=O)(=O)C1c1ccc(Cl)cc1 (stereo not given)	inactive
OCCCCO	inactive
Nc1ccc([As](=O)(O)O)cc1	inactive
O=C(O)C(Br)Br	inactive
CNC(=O)O/N=C/C(C)(C)S(C)(=O)=O	inactive
CNC(=O)O/N=C(\SC)C(=O)N(C)C	inactive
CNC(=O)Oc1cccc2ccccc12	inactive
CCNc1nc(Cl)nc(NC(C)C)n1	inactive
NNc1ccccc1	inactive
CC(C)(C)C(=O)CCl	inactive

From PubChem BioAssay (Tox21)
